Read-outs that look alike come from different tables or passages of the source.
Experiments:
Design in all cases: species or system human, MV4-11 + K-562 + COLO205 + SK-N-BE2 + OVCAR-8
ACVR1 = settings: read-out: apparent Kd; compound concentrations:100 nM and 1000 nM (sheet 'Samples'); n = 1
CDK9 = settings: read-out: apparent Kd; compound concentrations:100 nM and 1000 nM (sheet 'Samples'); n = 1
CSNK2A1;CSNK2A3 = settings: read-out: apparent Kd; compound concentrations:100 nM and 1000 nM (sheet 'Samples'); n = 1
CSNK2A2 = settings: read-out: apparent Kd; compound concentrations:100 nM and 1000 nM (sheet 'Samples'); n = 1
ERBB3 = settings: read-out: apparent Kd; compound concentrations:100 nM and 1000 nM (sheet 'Samples'); n = 1
FLT3 = settings: read-out: apparent Kd; compound concentrations:100 nM and 1000 nM (sheet 'Samples'); n = 1
GSK3A = settings: read-out: apparent Kd; compound concentrations:100 nM and 1000 nM (sheet 'Samples'); n = 1
GSK3B = settings: read-out: apparent Kd; compound concentrations:100 nM and 1000 nM (sheet 'Samples'); n = 1
ICK = settings: read-out: apparent Kd; compound concentrations:100 nM and 1000 nM (sheet 'Samples'); n = 1
NLK = settings: read-out: apparent Kd; compound concentrations:100 nM and 1000 nM (sheet 'Samples'); n = 1
PIM2 = settings: read-out: apparent Kd; compound concentrations:100 nM and 1000 nM (sheet 'Samples'); n = 1
TAOK1 = settings: read-out: apparent Kd; compound concentrations:100 nM and 1000 nM (sheet 'Samples'); n = 1
TNIK = settings: read-out: apparent Kd; compound concentrations:100 nM and 1000 nM (sheet 'Samples'); n = 1
ADCK3 = settings: read-out: apparent Kd, n = 1
AKT3 = settings: read-out: apparent Kd, n = 1
MAP2K5 = settings: read-out: apparent Kd; compound concentrations: 100 nM and 1000 nM (sheet 'Samples'), CATDS: 0.16534591084459199; n = 1
NQO1 = settings: read-out: apparent Kd; compound concentrations: 100 nM and 1000 nM (sheet 'Samples'), CATDS: 0.18486916507509299; n = 1
TNK1 = settings: read-out: apparent Kd; compound concentrations: 100 nM and 1000 nM (sheet 'Samples'), CATDS: 0.23807616191270001; n = 1
BRAF = settings: read-out: apparent Kd; compound concentrations:100 nM and 1000 nM (sheet 'Samples'); n = 1
NNT = settings: read-out: apparent Kd; compound concentrations:100 nM and 1000 nM (sheet 'Samples'); n = 1
RIPK2 = settings: read-out: apparent Kd; compound concentrations:100 nM and 1000 nM (sheet 'Samples'); n = 1
STK26 = settings: read-out: apparent Kd; compound concentrations:100 nM and 1000 nM (sheet 'Samples'); n = 1
[1] = compound concentrations: 100 nM and 1000 nM (sheet 'Samples'), CATDS: 1
[2] = compound concentrations:100 nM and 1000 nM (sheet 'Samples')

With O=C(Nc1n[nH]c2nc(-c3ccc(O)cc3)ccc12)C1CC1 [SB-710363] the potency estimated from few doses (ACVR1) was 1.21 µM, the potency estimated from few doses (CDK9) was 2.3 µM and the potency estimated from few doses (CSNK2A1;CSNK2A3) was 2.32 µM. It also gave a potency estimated from few doses (CSNK2A2) of 1.27 µM, a potency estimated from few doses (ERBB3) of 1.71 µM and a potency estimated from few doses (FLT3) of 1.53 µM. The potency estimated from few doses (GSK3A) was 0.0617 µM, the potency estimated from few doses (GSK3B) was 0.147 µM and the potency estimated from few doses (ICK) was 1.13 µM. The potency estimated from few doses (NLK) was 1.44 µM, the potency estimated from few doses (PIM2) was 1.33 µM and the potency estimated from few doses (TAOK1) was 1.13 µM. The potency estimated from few doses (TNIK) was 1.63 µM.
O=C(Nc1cccc(-c2nn3ccccc3c2-c2ccnc(Nc3cccc(F)c3)n2)c1)c1c(F)ccc(F)c1Cl [GSK357952A] was tested, and the potency estimated from few doses (ADCK3; [1]) was 0.131 µM.
With COc1cc2nccc(Nc3cccc(Oc4ccccc4)c3)c2cc1OC.Cl [GW284543A] the potency estimated from few doses (ADCK3; compound concentrations: 100 nM and 1000 nM (sheet 'Samples'), CATDS: 0.252282452250228) was 0.949 µM, the potency estimated from few doses (AKT3; compound concentrations: 100 nM and 1000 nM (sheet 'Samples'), CATDS: 0.185918724063731) was 1.71 µM and the potency estimated from few doses (MAP2K5) was 2.26 µM. It also gave a potency estimated from few doses (NQO1) of 1.73 µM and a potency estimated from few doses (TNK1) of 1.05 µM.
With CN(C)CCOc1ccc(-c2nc(-c3ccc4c(c3)CC/C4=N/O)c(-c3ccncc3)[nH]2)cc1 [SB-590885_KCGS] the potency estimated from few doses (ADCK3; [2]) was 1.15 µM, the potency estimated from few doses (AKT3; [2]) was 1.9 µM and the potency estimated from few doses (BRAF) was 0.0886 µM. It also gave a potency estimated from few doses (NNT) of 1.68 µM, a potency estimated from few doses (RIPK2) of 0.679 µM and a potency estimated from few doses (STK26) of 2.21 µM.
FC(F)(F)c1ccc(/C=C/c2cncnc2Nc2ccc3[nH]c(Cc4ccccc4)nc3c2)cc1 [GW709199X] was tested, and the potency estimated from few doses (ADCK3; [1]) was 0.456 µM.
